Shown are actives, neighbours in structure and some others; about 5.3% of the full set was active somewhere.
Tau fluor counter: counter-screen for tau fibril formation inhibitors; tau K18 P301L Alexa594 fluorescence, heparin fibrillization; Potency, µM (doses to about 57.7 µM), without a hit: top-dose activity change, negative = decrease; 280,000 compounds, 0.93% hits; AID 1463; note: potency is the fitted concentration of half-maximal effect; nearly all actives have a fitted effect of over 55% in size
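Human tau K18 P301L (15 uM unlabeled, 0.24 uM Alexa 594-labeled) in 100 mM sodium acetate pH 7 with 20 uM heparin, 6 hr at 37 C. ThT 30 uM added, 1 hr ambient; Alexa 594 FP and total fluorescence read at 555/632 nm.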
Tau FP inhib: tau fibrillization inhibition (FP) | P10636 | K18 P301L tau heparin fibrillization, Alexa594 FP, 6 h | Potency, µM (titrated, usually from 57.7 µM), for inactives: at the highest dose activity, negative = inhibition, actives largely listed as inhibitors | 280,000 compounds, 0.39% hits; note: potency is the fitted concentration of half-maximal effect; nearly all actives have a fitted effect of over 55% in size
Target sequence (P10636 561-689 P618L limits assumed): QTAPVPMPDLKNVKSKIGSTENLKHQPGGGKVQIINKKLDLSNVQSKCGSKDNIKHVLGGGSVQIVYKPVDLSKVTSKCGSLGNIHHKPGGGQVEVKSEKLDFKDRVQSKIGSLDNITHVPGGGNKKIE
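K18 P301L tau (15 uM unlabeled/0.24 uM Alexa 594-labeled, final) + compound + heparin 20 uM final; 100 mM NaOAc pH 7; 6 hr 37 C; ThT 30 uM final added, 1 hr RT; FP ex 555/em 632 nm.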
Sfp PPTase inh: Sfp phosphopantetheinyl transferase inhibition; Q9F4F7; Potency, µM, inactives show largest response in the series, negative = inhibition, actives largely listed as inhibitors; 310,000 compounds, 3.5% hits; AID 1490; Biochemical Sfp PPTase activity, qHTS;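 note: the enzyme is Sfp with the accession as filed and its product quenches rhodamine fluorescence; potency is the fitted concentration of half-maximal effect; 0% = enzyme reaction without inhibitor and -100% = no enzyme wells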
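Step 1, compound plus 15 nM Sfp-PPTase, 15 min, room temperature. Step 2, add rhodamine-CoA (5 uM) and BHQ-2-YbbR (12.5 uM). Step 3, read 525/598 nm fluorescence at 0 and 30 min.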
KDM4E inh: inhibitors of human JMJD2E histone demethylase. B2RXH2. JMJD2E catalytic domain, FDH-coupled NADH fluorescence (FDH is formaldehyde dehydrogenase). Potency, µM (highest dose often 57.1 µM), without a hit: top-dose activity change, negative = inhibition, hits mostly inhibitors. 230,000 compounds, 1.6% hits. AID 2147; active = well fitted inhibition curve with a large enough effect, not every such curve was filed as active; inconclusive = small, poorly fitted or top-dose-only effect, or another doubt; inactive = no such curve, though single readings can be large or run the other way;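 note: potency is the fitted concentration of half-maximal effect; 0% = wells with enzyme and -100% = buffer wells without enzyme; nearly all actives have a fitted effect of over 50% in size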
Target sequence (B2RXH2 1-337 limits assumed): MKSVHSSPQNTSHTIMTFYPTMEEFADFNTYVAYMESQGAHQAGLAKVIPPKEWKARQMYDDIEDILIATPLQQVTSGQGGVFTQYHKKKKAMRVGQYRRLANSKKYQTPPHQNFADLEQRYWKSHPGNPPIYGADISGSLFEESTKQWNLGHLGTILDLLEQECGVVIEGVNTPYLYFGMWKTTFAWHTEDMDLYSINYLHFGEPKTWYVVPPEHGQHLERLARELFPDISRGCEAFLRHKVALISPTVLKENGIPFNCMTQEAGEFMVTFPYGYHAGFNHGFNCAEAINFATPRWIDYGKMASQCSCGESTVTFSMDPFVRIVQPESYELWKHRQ
FBPA coupling cs: counter-screen for Giardia aldolase inhibitors: coupling enzyme system. coupling enzyme system counterscreen, AmpLite Red fluorescence. activity change, negative = inhibition, % at 58.2 µM, hits read low. 290,000 compounds, 0.67% hits; in the data active = activity change below about -30%
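Compounds tested against the coupling enzymes alone at 57.5 uM final; readout was AmpLite Red fluorescence (525/598 nm) after 20 min at RT.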
Tau fibril ThT: inhibitors of human tau fibril formation, thioflavin T binding; P10636; recombinant tau K18 P301L, heparin-induced fibrillization, ThT fluorescence; Potency, µM (top dose mostly 57.4 µM), for the others: at the highest dose activity, negative = inhibition, actives largely listed as inhibitors; 270,000 compounds, 2.1% hits; note: potency is the fitted concentration of half-maximal effect; nearly all actives have a fitted effect of over 55% in size
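Fibril formation assay: tau K18 P301L at 15 uM with trace Alexa 594 label, heparin inducer 20 uM, pH 7 sodium acetate buffer, 37 C for 6 hr; endpoint ThT signal.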
Starred values were filed as active, the others as inactive; u = inconclusive; x = not tested or not shown; [ ] = remark or other dose. Unless noted, calls come from the whole dose curve; as a rule, active = well fitted curve in the direction sought with a large enough effect; inconclusive = small, poorly fitted or top-dose-only effect, or another doubt; inactive = no such curve, though single readings can be large; an effect the other way counts as inactive or inconclusive. Unless noted, % is set by controls: 0 for no effect and ±100 for the full control effect.

SMILES	Tau fluor counter	Tau FP inhib	Sfp PPTase inh	KDM4E inh	FBPA coupling cs	Tau fibril ThT
Cc1ccc(-c2onc(C)c2C)cc1S(=O)(=O)Nc1cccc(Cl)c1C	u	4%	x	x	x	u
O=C(O)C(S)[C@@H](S)C(=O)O (some centres undefined)	-29%	11µM*	-90%	u	0	7.9µM*
CC(=O)Nc1ncc2c(n1)CC(c1ccco1)CC2=O (centres undefined)	-9%	-2%	-10%	-27%	0	-21%
COc1cccc(/C=N/n2c(-c3n[nH]c4c3CCC4)n[nH]c2=S)c1O	-7%	-1%	25µM*	32µM*	-4	u
O=[N+]([O-])c1cc(S(=O)(=O)N2CCCC2)ccc1O	-7%	-9%	2%	2%	7	-10%
CC1=NOC(=O)/C1=C\c1ccc(-c2ccc(Br)cc2C(=O)O)o1	-17%	u	u	u	4	u
CC(C)N(C(=O)Cn1cc(S(=O)(=O)Cc2ccc(C(F)(F)F)cc2)c2ccccc21)C(C)C	-20%	2%	x	x	x	-2%
COc1ccc(CCn2c(NN)nc3c2c(=O)[nH]c(=O)n3C)cc1	u	u	50µM*	u	-24	x
Cn1c(Cc2csc(N)n2)nnc1SCC(=O)NC1CCCCC1	1%	-4%	56µM*	u	0	-4%
Cc1nn(Cc2ccc(C(=O)NC(C)(C)C)o2)c(C)c1Br	4%	9%	56µM*	-1%	1	-8%
Cc1cccc(/C=N\NC(=O)c2csnn2)c1	2%	-1%	40µM*	7%	-6	1%
CCCSc1nc(C)c(-c2csc(C(C#N)=C3CCCC3)n2)cc1C#N	-22%	4%	71µM*	u	-10	u
C=CSc1sc(Cl)c(N2CCOCC2)c1[N+](=O)[O-]	u	-6%	u	3%	3	14µM*
O=C(O)C1C2CCC(C2)C1C(=O)N1CCCC1 (centres undefined)	x	x	45µM*	x	1	x
CC(C)(C)C1=Nn2c(nnc2-c2ccccn2)SC1	-1%	-6%	56µM*	-23%	-13	2%
CCn1c2ccccc2c2cc(NC(=O)COC(=O)c3cc(Cl)c(N)cc3OC)ccc21	10µM*[quencher]	4%	u	u	-1	u
CC(=O)Nc1ccc(C2=NNC(=Nc3cccc(S(=O)(=O)N(C)C)c3)SC2)cc1	14µM*[quencher]	u	13µM*	u	-3	7.9µM*
C=CCNC(=O)/C(=C\c1ccco1)NC(=O)c1ccco1	x	x	12%	x	-2	x
O=C(c1cccc(F)c1)N1CCC2(CCCN(Cc3nccs3)C2)CC1	x	x	19%	x	2	x
COc1cc(C2N(c3ccccc3)CCN2c2ccccc2)cc(OC)c1OC	-16%	-3%	-20%	u	-36*	u
CCc1ccc(NC(=O)Cn2c(=O)c3cccn3c3ccccc32)cc1	u	20µM*	-6%	x	0	12%
CCCCNc1nc(C#N)nc(Nc2ccccc2)n1	x	x	x	x	0	x
CCc1nc2sc3c(=O)[nH]cnc3c2c2c1CSC(C)(C)C2	-14%	-11%	45µM*	u	4	-19%
CCN(CC)c1ccc(/C=N/Nc2ccccc2)c(O)c1	u	u	56µM*	16µM*	-14	25µM*
CC1(C)Cc2ccccc2C(=O)N1	14%	0%	11%	-8%	2	9%
SMILES	Tau fluor counter	Tau FP inhib	Sfp PPTase inh	KDM4E inh	FBPA coupling cs	Tau fibril ThT
O=C(O)c1ccc(-n2c(-c3cc(-c4ccco4)[nH]n3)n[nH]c2=S)cc1	-6%	-7%	45µM*	-6%	1	-16%
Cc1ccc(S(=O)(=O)N2CCOCC2)cc1NC(=O)c1cc(-c2ccccn2)nc2ccccc12	-21%	-4%	0%	1%	0	-12%
N#C/C(=C\Nc1ccc2c(c1)OCCO2)c1nc(-c2ccccc2)cs1	-23%	2%	-1%	-1%	0	0%
CC(=O)Nc1ccc(NC(=O)CCc2ccc(C)o2)cc1	x	x	7%	x	x	x
CCC(=O)Nc1ccc(OCc2nc3ccccc3s2)cc1	-22%	u	45µM*	-28%	0	u
CCCCCCCCCCCCCCC(C(=O)O)C(O)(CC(=O)OC)C(=O)O (centres undefined)	11%	12%	u	-7%	19	-4%
Cc1ccc(C)c2sc(N)nc12	0%	9%	3%	-9%	-2	-10%
COc1ccccc1-c1cncnc1N(C)Cc1ccco1	x	x	-16%	x	-1	x
CN1CCN(C2=Nc3cc(F)ccc3Cc3ccccc32)CC1	-3%	-4%	-6%	11%	6	3%
O=c1c(-n2cncn2)c[nH]n1-c1cccc(Cl)n1	-1%	-5%	56µM*	0%	-1	u
O=C1Nc2ccc(F)cc2C12Nc1ccccc1-c1nnc(SCc3ccccc3)nc1O2 (centres undefined)	u	u	-14%	-5%	-11	u
CCOC(=O)c1sc(NC(=O)CSc2n[nH]c(-c3ccncc3)n2)c(C#N)c1C	-21%	-6%	2%	u	4	-18%
CCCc1cc2c(OC(=O)CC)c(-c3ccc(C(=O)OCC)o3)c(=O)oc2cc1OC	-27%	5%	-14%	u	5	25µM*
O=C(CSc1nncc2ccccc12)Nc1ccccc1	x	x	7%	x	1	x
Cn1cc(CCNCc2cn[nH]c2-c2ccc(-c3ccccc3)cc2)cn1	2%	9%	-6%	-5%	0	6%
